Pf growth 48h – inhibits P. falciparum growth in the first generation, 48 h | P. falciparum luciferase growth in erythrocytes, 48 h | Potency, µM (highest dose often 28.7 µM), actives largely listed as inhibitors | 310,000 tested, 5.9% active | AID 504832
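Cell-based growth assay: transgenic P. falciparum expressing firefly luciferase, cultured in red cells within RPMI 1640 containing 0.5% w/v Albumax, 24 mM bicarbonate and gentamycin. A drop in luciferase activity indicates inhibition.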
HCV inhibitor – inhibitors of hepatitis C virus infection; Huh7.5.1 HCVcc-Cre infection, luciferase reporter, 44 h; Potency, µM (doses to about 41.8 µM), most hits filed as inhibitors; 340,000 tested, 3.4% active
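1,000 cells/well; 4 h culture; + compound; + HCVcc-Cre (~0.5 moi); 44 h; luciferase substrate, RT 15 min; read 15 sec.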
Pf growth 96h – P. falciparum growth inhibition at 96 hour, primary screen for plastid delayed-death inhibitors; P. falciparum luciferase reporter growth, 96 h; Potency, µM (highest dose often 28.7 µM), hits mostly inhibitors; 320,000 tested, 6.9% active; AID 504834
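Compounds incubated with erythrocytes infected by luciferase-expressing P. falciparum (2% hematocrit, 0.05% parasitemia final) for 96 hours, 37 C in 5% CO2. Growth inhibition scored as decreased luciferase luminescence.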
AMA1 RON2 block – AMA1-RON2 (P. falciparum) interaction inhibition | 360,000 tested, 0.2% active | Potency, µM (series often up to 58.2 µM), hits mostly inhibitors | AlphaScreen AMA1-biotinylated RON2 peptide binding; also: nearly all actives have a fitted effect of over 45% in size
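AMA1 (3D7) with his tag at 25 nM final met compounds first, then biotinylated RON2 peptide at 25 nM; detection used donor plus acceptor beads, 10 µg/mL apiece, read by AlphaScreen after 30 min at room temperature.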
A number is an active result; - = inactive; ? = inconclusive; . = no result given; [ ] = another dose, or the depositor's remark. A selection: hits, their analogues and other compounds. The true share with any hit is near 11%. Calls follow the shape of the dose curve; as a rule, active = well fitted curve in the direction sought with a large enough effect; inconclusive = small, poorly fitted or top-dose-only effect, or another doubt; inactive = no such curve, though single readings can be large; an effect the other way counts as inactive or inconclusive.

SMILES | Pf growth 48h | HCV inhibitor | Pf growth 96h | AMA1 RON2 block
Cc1cc(=O)[nH]c(SCc2ccc(Cl)cc2Cl)n1 | - | - | - | -
CN(C)/C=C(\C#N)C(=O)N/N=C/c1ccccc1 | - | - | - | -
Cc1ccc(C(=O)NN2C(=O)C3C(C2=O)C2C=CC3C23CC3)cc1 (stereo not given) | - | - | ? | -
CN(Cc1ccccc1)N=Nc1nc[nH]c1C(N)=O | . | . | . | -
COC(=O)c1onc(-c2ccccc2)c1C(=O)OC | - | - | -[5.75 µM] | -
CCN(CC)CCNCc1cc(Cl)ccc1OCc1ccccc1F | 5.9µM | - | - | -
NNC(=O)c1cc(C2CC2)nc2ccc(Br)cc12 | - | ? | - | -
CCC(C)(C)n1nnnc1C(c1cc2cc(OC)ccc2[nH]c1=O)N1CCc2ccccc21 (stereo not given) | 10.4µM | - | - | ?
COc1cc(/C=C(\C#N)C(=O)NC2CCCCC2)ccc1OCc1ccc(C(=O)O)cc1 | 6.6µM | - | - | -
O=C(NC1CCN(Cc2ccccc2)CC1)c1ccccc1 | -[0.00184 µM] | - | - | -
COC(=O)C1=C(C)N(Cc2ccccc2)C(=NCCCCO)N[C@H]1c1cccc(C(F)(F)F)c1 | ? | ? | ? | -
COc1ccc([C@@H]2C[C@H]3[C@@H](CN2S(=O)(=O)c2ccccc2)C(=O)C[C@@H](c2ccc(C)cc2)N3S(=O)(=O)c2ccc(C)cc2)cc1 | . | . | . | -
Cc1cc(NC(=O)CSc2nnc(COc3ccccc3)o2)no1 | - | - | - | 11.2µM
CCOC(=O)CSc1nc2ccccc2c(=O)n1NC(=O)c1ccccc1 | - | - | 7.4µM | -
CC(C)(c1ccccc1)c1ccc(OCCCN2CCNCC2)cc1 | ? | 8.91µM | ? | -
Cc1nc2sc(C(c3ccco3)N3CCN(C(c4ccccc4)c4ccccc4)CC3)c(O)n2n1 (stereo not given) | 1.7µM | ? | ? | -
Cc1cnc(C(=O)N2CCN(c3ccc(C(F)(F)F)cn3)CC2)cn1 | - | - | - | -
Nc1ccc(C(=O)Nc2ccc(OC(F)(F)C(F)F)c(NC(=O)c3ccc(N)cc3)c2)cc1 | - | 6.3µM | ? | -
CCCNC(=O)c1ccc(N2CCC3(CC2)CC(c2cccc(Br)c2)=NO3)c(NC(=O)c2ccccc2)c1 | 9.3µM | - | 12µM | -
CCCCc1cc(=O)oc2cc(C)cc(OC(C)C(=O)NCc3cccnc3)c12 (stereo not given) | ? | ? | 17µM | -
Cc1ccccc1N=C1Nc2ccccc2N[C@]12C[C@H]1CCC(=O)N3CC[C@@H](C2)[C@@H]13 | . | - | . | -
O=C(c1ccc(OC2CCN(Cc3ccccn3)CC2)cc1)N1CCCCO1 | - | - | - | -
CCc1ccc(NC(=O)CN2CCN(c3ccc(OC)cc3)CC2)cc1 | . | - | . | -
N#Cc1c(-c2ccc3c(c2)OCO3)csc1N | - | 8.9µM | - | -
Cc1cc2cc(CNC(=O)c3cc4ccccc4o3)ccc2n1C | 12µM | . | 15µM | .
SMILES | Pf growth 48h | HCV inhibitor | Pf growth 96h | AMA1 RON2 block
CCOc1cccc(N(C(=O)C2COc3ccccc3O2)C(C(=O)NC2CCCCC2)c2ccc(O)cc2)c1 (stereo not given) | 13µM | - | - | -
C[C@@H](c1ccccc1)N1C[C@@H](COCc2ccccc2)Oc2cc(N3CCC[C@@H]3CO)ccc2S1(=O)=O | . | . | . | -
C=CCNc1nc2cc(-c3ccc(C(=O)N4CCOCC4)cc3)sc2c(=O)n1C | . | . | . | -
C/C(CCC(=O)OC[C@H]1O[C@H](C#Cc2ccccc2)C=C[C@@H]1Oc1ccc(C)cc1)=N\O[C@@H](C)CN1CCCCc2nc(C)c(C)cc21 | 15µM | -[8.37 µM] | 4.1µM | .
CCC(=O)Nc1cc(=O)[nH]c2nc(-c3ccc(Cl)cc3)nn12 | 0.262µM | - | ? | -
CCOC(=O)c1c(C)oc2c1c1c(c3ccccc32)OCN(CCCC(=O)O)C1 | - | 10µM | - | -
CCCCCC(=O)Nc1ccc(N2CCOCC2)c(S(=O)(=O)Nc2ccc(OC)cc2)c1 | 15µM | ? | ? | -
CCc1ccccc1NC(=S)N(CCN(C)C)C(C)c1ccccn1 (stereo not given) | - | 22.4µM | . | -
COc1cc(C(=O)N2CCN(c3cccc(C)c3C)CC2)cc(OC)c1OC | ? | ? | 10µM | -
Cc1ccccc1-c1cc(C(=O)NCC2CC2)nn1CC1CC(c2cccc([N+](=O)[O-])c2)=NO1 (stereo not given) | 5.2µM | - | 2.6µM | -
O=[N+]([O-])c1ccc(Cl)c(S(=O)(=O)Nc2cccc(-c3ccc(N4CCCC4)nn3)c2)c1 | - | ? | - | -
Cc1ccc(S(=O)(=O)NC(=O)C2(C)CCN2C(=O)Cc2cccs2)cc1 (stereo not given) | . | . | . | -
Cc1ccc(CNC(=O)CCn2cc(-c3ccc(C)cc3)nc2CCN)cc1 | 12µM | - | ? | -
CCCNC(=O)c1cn(CC)c2cc(N3CCN(C(=O)c4ccco4)CC3)c(F)cc2c1=O | ? | 10µM | 3.3µM | -
O=C(c1ccccc1)N1CCN(c2ccc([N+](=O)[O-])cc2-n2cccc2)CC1 | - | ? | - | ?
CC(C)Cn1c(/C=C/c2ccccc2)nc2ccccc21 | - | ? | - | -[11.6 µM]
O=C(Cn1c(C(=O)N2CCc3ccccc3C2)cc2sccc21)c1ccccc1 | 14.7µM | - | - | -
CC(Sc1nn(-c2ccccc2)c(=S)s1)C(=O)NCC1CCCO1 (stereo not given) | 9.28µM | - | 13.1µM | -
C/C=C(\C)C(=O)N1CC2(CC(c3cccc(NC(=O)CC(c4ccccc4)c4ccccc4)c3)=NO2)C[C@H]1C(N)=O (stereo not given in full) | ? | . | - | .
O=C(CN(Cc1ccccc1F)C(=O)Cn1nnc(-c2cccs2)n1)NCC1CCCO1 (stereo not given) | - | ? | . | -
Cc1nn(-c2ccccc2)c(C)c1/C=N/NC(=O)CSc1nnc(SCc2cccc3ccccc23)s1 | - | 14.1µM | 10.4µM | -
c1ccc(-c2ccc(CN3C[C@@H]4C(c5ccccc5)C5(c6cccnc6)CC4(C5)[C@H]3c3ccccc3)cc2)cc1 (stereo not given in full) | 2.94µM | -[8.37 µM] | 4.15µM | -
C/C(=N\NC(=O)c1ccc(Cl)c(Cl)c1)c1ccccn1 | 0.59µM | 0.56µM | ? | -
COc1ccc(C(=O)Oc2ccc3ccc(=O)oc3c2)cc1 | . | - | - | -
CCN(CC)C(=O)C(=O)N/N=C/c1ccc(C(=O)OC)cc1 | - | - | ? | -
SMILES | Pf growth 48h | HCV inhibitor | Pf growth 96h | AMA1 RON2 block
COc1ccc(N(C(=O)c2ccco2)C(C(=O)NC2CCCCC2)c2cccs2)cc1OC (stereo not given) | ? | - | - | -
COc1ccccc1CN1CC(C(=O)NCc2cccnc2)CC1=O (stereo not given) | - | - | 2.08µM | -
O=C(Nc1cc(C(=O)N2CCCC2)ccc1N1CCCC1)c1ccccc1 | - | - | . | -
Cc1c(Cl)cccc1NC(=O)N1CCN(C(=O)c2ccco2)CC1 | - | - | - | -
CC(/C=C1\SC(=S)N(CCC(=O)Nc2ccc(O)cc2)C1=O)=C\c1ccccc1 | ? | 7.9µM | - | -
Cc1nc2sccn2c1P(c1c(C)nc2sccn12)c1c(C)nc2sccn12 | 8.3µM | - | ? | -
Cc1ccc([N+](=O)[O-])cc1N=Nc1c(-c2ccc([N+](=O)[O-])cc2)[nH]n(C(N)=S)c1=O | ? | 7.9µM | - | -
O=C(OCC(=O)N1CCc2ccccc21)[C@@H]1CC(O)CN1S(=O)(=O)c1ccccc1[N+](=O)[O-] (stereo not given in full) | . | - | . | -
